In general, AC50 refers to the concentration giving half of the maximal activity seen.

Read-out in assay [1]: Vascular endothelial growth factor receptor 2 (Homo sapiens) (UniProt P35968)
Briefly: BSK_4H_VEGFRII: BioMAP Diversity Plus: 4H Assay for Vascular endothelial growth factor receptor 2 (VEGFR2) Biomarker Activity (AID 2283031). To be noted: primary human endothelial cells (HUVEC); actives raise or lower the signal. The method, boiled down:
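VEGFRII levels on human vascular endothelial primary cells were determined by ELISA at 24 hours post-dosing, with gain- or loss-of-signal fitted against DMSO controls.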

Read-out in assay [2]: Human Leukocyte Antigen - DR isotype (HLADR), HLA-DRA (gene 3122)
Briefly: BSK_BE3C_HLADR: BioMAP Diversity Plus: BE3C Assay for Human Leukocyte Antigen - DR isotype (HLADR) Biomarker Activity (AID 2283032). To be noted: primary human bronchial epithelial cells; actives raise or lower the signal. The method, boiled down: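 Cell-surface HLA-DR ELISA readout at 24 h after dosing in the BE3C primary human lung bronchial epithelial system; gain or loss of signal against DMSO, with parallel sulforhodamine B staining of total protein for overt cytotoxicity.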

Read-out in assay [3]: Vascular cell adhesion molecule 1 (VCAM1), VCAM1 (gene 7412)
Kind of assay: BSK_4H_VCAM1: BioMAP Diversity Plus: 4H Assay for Vascular cell adhesion molecule 1 (VCAM1) Biomarker Activity (AID 2283033).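 For outcome: cell-surface VCAM-1 protein measured by ELISA.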 Conditions: primary human endothelial cells (HUVEC); actives raise or lower the signal. The method, boiled down:
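VCAM-1 ELISA read 24 h after chemical dosing of HUVEC in the BioMAP 4H system, with gain or loss of signal fitted relative to DMSO. Parallel SRB staining (560 nm) checked overt cytotoxicity.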

Read-out in assay [4]: Interferon-gamma inducible Protein 10 (IP10), CXCL10 (gene 3627)
Kind of assay: BSK_BE3C_IP10: BioMAP Diversity Plus: BE3C Assay for Interferon-gamma inducible Protein 10 (IP10) Biomarker Activity (AID 2283034). To be noted: primary human bronchial epithelial cells; actives raise or lower the signal. Put shortly: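 IP-10 quantified by ELISA in human primary bronchial epithelial cell cultures at 24 hours post-dosing. Gain or loss of signal fitted relative to DMSO; parallel SRB staining assessed overt cytotoxicity.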

Read-out in assay [5]: Monokine induced gamma interferon (MIG), CXCL9 (gene 4283)
Kind of assay: BSK_BE3C_MIG: BioMAP Diversity Plus: BE3C Assay for Monokine induced gamma interferon (MIG) Biomarker Activity (AID 2283035). To be noted: primary human bronchial epithelial cells; actives raise or lower the signal. The method, boiled down:
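ELISA quantified MIG after 24 h exposure of primary bronchial epithelial cultures, analysed in both directions relative to DMSO. Cytotoxicity tracked in parallel cultures by sulforhodamine B staining.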

Read-out in assay [6]: Transforming growth factor beta 1 (TGFb1), TGFB1 (gene 7040)
Briefly: BSK_BE3C_TGFb1: BioMAP Diversity Plus: BE3C Assay for Transforming growth factor beta 1 (TGFb1) Biomarker Activity (AID 2283036;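 note: TGF-b1 protein level measured by ELISA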). To be noted: primary human bronchial epithelial cells; actives raise or lower the signal. Put shortly: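 ELISA readout of TGF-b1 from human lung bronchial epithelial primary cells, taken 24 h post-treatment. Gain or loss of signal fitted relative to DMSO baseline, with parallel SRB staining for overt cytotoxicity.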

Read-out in assay [7]: Plasminogen activator inhibitor-1 (PAI1), SERPINE1 (gene 5054)
Kind of assay: BSK_BE3C_PAI1: BioMAP Diversity Plus: BE3C Assay for Plasminogen activator inhibitor-1 (PAI1) Biomarker Activity (AID 2283037). Conditions: primary human bronchial epithelial cells; actives raise or lower the signal. Put shortly: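 PAI-1 was measured by ELISA in human primary bronchial epithelial cultures 24 h after chemical dosing, with cytotoxicity checked by SRB total-protein staining in parallel cultures. Activity was fitted in both directions relative to DMSO.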

Read-out in assay [8]: urokinase plasminogen activator (uPA), PLAU (gene 5328)
Kind of assay: BSK_BE3C_uPA: BioMAP Diversity Plus: BE3C Assay for urokinase plasminogen activator (uPA) Biomarker Activity (AID 2283038).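 Note: uPA protein level quantified by ELISA in cell cultures; uPA read one day after compound addition.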 Conditions: primary human bronchial epithelial cells; actives raise or lower the signal. The method, boiled down:
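Measured by ELISA: uPA from human primary bronchial epithelial cells 24 h after chemical treatment. Values derive from bidirectional curve fitting with DMSO serving as negative control. Total protein by SRB staining in parallel wells flagged overt cytotoxicity.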

Read-out in assay [9]: Urokinase-type plasminogen activator receptor (uPAR), PLAUR (gene 5329)
Kind of assay: BSK_BE3C_uPAR: BioMAP Diversity Plus: BE3C Assay for Urokinase-type plasminogen activator receptor (uPAR) Biomarker Activity (AID 2283039).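 Note: cells exposed to compound for one day before measurement.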 To be noted: primary human bronchial epithelial cells; actives raise or lower the signal. Put shortly: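 uPAR levels were measured by ELISA after 24 h compound treatment of primary human bronchial epithelial cells, fitted in both directions relative to DMSO. Parallel SRB staining served as the cytotoxicity read-out.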

Read-out in assay [10]: Interleukin-6 (IL6), IL6 (gene 3569)
Kind of assay: BSK_CASM3C_IL6: BioMAP Diversity Plus: CASM3C Assay for Interleukin-6 (IL6) Biomarker Activity for (AID 2283040). Conditions: primary human coronary artery smooth muscle cells; actives raise or lower the signal.

Read-out in assay [11]: Tissue plasminogen activator (tPA), PLAT (gene 5327)
Kind of assay: BSK_BE3C_tPA: BioMAP Diversity Plus: BE3C Assay for Tissue plasminogen activator (tPA) Biomarker Activity (AID 2283041).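 Note: tPA level quantified by ELISA one day after compound addition.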 To be noted: primary human bronchial epithelial cells; actives raise or lower the signal. The method, boiled down: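 tPA measured by ELISA 24 h after dosing human primary bronchial epithelial cells (BE3C system). Changes in either direction were fitted against DMSO. Parallel cultures were stained with SRB to flag overt cytotoxicity.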

Read-out in assay [12]: Interleukin-8 (IL8), CXCL8 (gene 3576)
Kind of assay: BSK_CASM3C_IL8: BioMAP Diversity Plus: CASM3C Assay for Interleukin-8 (IL8) Biomarker Activity (AID 2283042).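 Note: IL-8 protein level quantified by ELISA.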 Conditions: primary human coronary artery smooth muscle cells; actives raise or lower the signal.

Read-out in assay [13]: Human Leukocyte Antigen - DR isotype (HLADR), HLA-DRA (gene 3122)
Kind of assay: BSK_CASM3C_HLADR: BioMAP Diversity Plus: CASM3C Assay for Human Leukocyte Antigen - DR isotype (HLADR) Biomarker Activity (AID 2283043).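 Note: cell-surface HLA-DR protein level quantified by ELISA.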 To be noted: primary human coronary artery smooth muscle cells; actives raise or lower the signal.

Read-out in assay [14]: Macrophage colony-stimulating factor (MCSF), CSF1 (gene 1435)
Briefly: BSK_CASM3C_MCSF: BioMAP Diversity Plus: CASM3C Assay for Macrophage colony-stimulating factor (MCSF) Biomarker Activity (AID 2283044).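 Note: M-CSF protein amount quantified by ELISA after 24 h exposure.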 Conditions: primary human coronary artery smooth muscle cells; actives raise or lower the signal.

Read-out in assay [15]: Low-density lipoprotein receptor (LDLR), LDLR (gene 3949)
Briefly: BSK_CASM3C_LDLR: BioMAP Diversity Plus: CASM3C Assay for Low-density lipoprotein receptor (LDLR) Biomarker Activity (AID 2283045).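 Note: LDLR protein level on the cell surface quantified by ELISA.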 Conditions: primary human coronary artery smooth muscle cells; actives raise or lower the signal.

Read-out in assay [16]: Monocyte Chemoattractant Protein-1 (MCP1), CCL2 (gene 6347)
Briefly: BSK_CASM3C_MCP1: BioMAP Diversity Plus: CASM3C Assay for Monocyte Chemoattractant Protein-1 (MCP1) Biomarker Activity (AID 2283046).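 Note: MCP-1 level quantified by ELISA 24 h after dosing.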 To be noted: primary human coronary artery smooth muscle cells; actives raise or lower the signal.

Assay [17] is described as follows: BSK_CASM3C_Proliferation: Cell Proliferation Assessment in the BioMAP Diversity Plus: CASM3C Assay (AID 2283047).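 Note: sulforhodamine B total protein stain as relative cell number at 560 nm; sub-confluent cells exposed 48 h before staining; fitted both ways against DMSO so gain or loss of cell number.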 To be noted: primary human coronary artery smooth muscle cells.
Read-out in assay [18]: Monokine induced gamma interferon (MIG), CXCL9 (gene 4283)
Kind of assay: BSK_CASM3C_MIG: BioMAP Diversity Plus: CASM3C Assay for Monokine induced gamma interferon (MIG) Biomarker Activity (AID 2283048).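 Note: MIG protein level measured by ELISA.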 To be noted: primary human coronary artery smooth muscle cells; actives raise or lower the signal.

Read-out in assay [19]: serum amyloid A (SAA), SAA1 (gene 6288)
Briefly: BSK_CASM3C_SAA: BioMAP Diversity Plus: CASM3C Assay for serum amyloid A (SAA) Biomarker Activity (AID 2283049).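 Note: SAA protein level quantified by ELISA.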 To be noted: primary human coronary artery smooth muscle cells; actives raise or lower the signal.

A short description of assay [20]: BSK_CASM3C_SRB: Viability Assessment in the BioMAP Diversity Plus: CASM3C Assay (AID 2283050). Conditions: primary human coronary artery smooth muscle cells.

SMILES strings stand for the structures. The source made the active and inactive calls. Rule for the calls: active = hit-call score of the fitted dose curve at least 0.9, where 1 is the maximum; inactive = score below 0.9.

In the case of `Cc1cc(=O)[nH]c(=S)[nH]1`, the result in assay [1], in assay [2], in [3], in [4], in [5] and in assay [6] was inactive. Also, the result in [7], in assay [8], in assay [9], in [10], in [11] and in assay [12] was inactive. Further, the result in assay [13], in assay [14], in assay [15], in assay [16], in assay [17] and in assay [18] was inactive. In addition, the outcome in assay [19] and in assay [20] was inactive.

`CC=Cc1ccc(O)c(OC)c1`: the result in [1], in assay [2], in assay [4], in assay [5], in [6] and in assay [7] was inactive. The result in assay [8], in assay [9], in assay [10], in [11], in assay [12] and in assay [13] was inactive. Moreover, the result in assay [14], in assay [15], in assay [16], in assay [17], in assay [18] and in assay [19] was inactive. Also, in assay [20], the result was inactive. Moreover, the AC50 in [3] is 7.6 µM (active).

On to `Cc1nc(C)nc(N2C[C@@H](C)N(c3ccnc([C@@H](C)O)n3)[C@@H](C)C2)n1`, for which the outcome in assay [1], in assay [2], in [3], in assay [4], in [5] and in assay [6] was inactive. The result in [7], in assay [8], in assay [9], in assay [10], in [11] and in assay [12] was inactive. For the same compound, the result in assay [13], in [14], in [15], in assay [16], in assay [17] and in [18] was inactive. Also, the result in assay [19] and in assay [20] was inactive.

`CC1(C)NC(=O)NC1=O`: the result in [1], in [2], in assay [3], in assay [4], in assay [5] and in [6] was inactive. In addition, the result in assay [7], in assay [8], in assay [9], in assay [10], in assay [11] and in assay [12] was inactive. Also, the result in assay [13], in assay [14], in [15], in [16], in [17] and in assay [18] was inactive. For the same compound, the outcome in assay [19] and in [20] was inactive.

As to `Cc1cc(NC(=O)C(=O)O)cc(C)c1Oc1ccc(O)c2c1CCC2`, the outcome in [1], in [2], in assay [3], in [4], in [5] and in [6] was inactive. In addition, the outcome in assay [7], in assay [8], in assay [9], in assay [10], in [11] and in [12] was inactive. Moreover, the outcome in assay [13], in [14], in assay [15], in assay [16], in assay [17] and in [18] was inactive. Besides, the result in [19] and in assay [20] was inactive.

In the case of `CC(=O)OCCOCCOCCOC(C)=O`, the outcome in assay [1], in [2], in [3], in assay [4], in assay [5] and in assay [6] was inactive. Further, the result in assay [7], in assay [8], in [9], in assay [10], in [11] and in [12] was inactive. Moreover, the outcome in assay [13], in [14], in assay [15], in assay [16], in [17] and in assay [18] was inactive. The result in assay [19] and in [20] was inactive.

The values are drawn from PubChem BioAssay (EPA / NIEHS).
